# Bioassay records as filed in PubChem.
# IL-1B inflam inh – qHTS for Inhibitors of Inflammasome Signaling: IL-1-beta AlphaLISA Primary Screen. hit rate 4.7% among 360,000. activity change, % at 57.5 µM. THP-1 LPS/ATP IL-1B secretion, AlphaLISA, 16 h; stronger effect = lower value; in the data active = activity change below about -50%; inconclusive = mostly about -30% to -49%
#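 Secreted IL-1B measured by AlphaLISA bead assay after 16 h compound exposure of THP-1 cells; compounds (final up to 57.5 uM) added 1 h before LPS (250 ng/mL) and ATP (1.25 mM) stimulation; lower signal means less secretion.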
# HT1080NT lethal – qHTS for induction of synthetic lethality in tumor cells producing 2HG: qHTS for the HT-1080-NT fibrosarcoma cell line; HT-1080-NT fibrosarcoma viability, CellTiter-Glo ATP luminescence, 48 h; Potency, µM (top dose mostly 46.1 µM), inactives show at the highest dose activity, negative = less viability, actives largely listed as cytotoxic; hit rate 1.6% among 360,000; AID 686970, 2013;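 also: NT is the 2HG producing partner of a matched IDH1 knockdown line; potency is read from the fitted curve at half-maximal effect; 0% = DMSO-treated cells and -100% = media-only wells without cells; nearly all actives have a fitted effect of over 55% in size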
#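 HT-1080-NT; 750 cells/well; 5% FBS RPMI; 48 h compound, 37 degrees C; CellTiter-Glo luminescence; curve fitting and curve-class assignment.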
# TDP1 cell CPT – qHTS for Inhibitors of human tyrosyl-DNA phosphodiesterase 1 (TDP1): qHTS in cells in presence of CPT; chicken DT40 Tdp1-/-;hTDP1 cells + 20 nM CPT, ATP luminescence, 48 h; Potency, µM (doses to about 46.2 µM), for the others: top-dose activity change, negative = growth inhibition, usual class: inhibitors; hit rate 12% among 420,000; AID 686979, 2013; also: potency is read from the fitted curve at half-maximal effect; nearly all actives have a fitted effect of over 55% in size
#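 Chicken DT40 Tdp1-/- cells stably complemented with human TDP1 were seeded at 400 cells/well in medium containing 20 nM camptothecin, exposed to pin-transferred compounds, and grown at 37 °C for at least 48 hr. Viability was read as ATP luminescence.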
# ELG1 DNA repair – qHTS screen for small molecules that inhibit ELG1-dependent DNA repair in human embryonic kidney (HEK293T) cells expressing luciferase-tagged ELG1 | hit rate 2.3% among 330,000 | AID 504467, 2011 | Potency, µM (series often up to 46.1 µM), for the others: top-dose activity change, negative = inhibition, most hits filed as inhibitors | HEK293T ELG1-luciferase reporter, luminescence, 16 h; DNA damage induced by 5-fluorouridine; also: potency is read from the fitted curve at half-maximal effect; nearly all actives have a fitted effect of over 55% in size
#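 Reporter activity after DNA damage by 5-fluorouridine is monitored. Compound-treated cells incubate 16 hr at 37 °C, then ONE-Glo is added for 30 min before luminescence reading.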
# HT1080 IDH1KD tx – qHTS for induction of synthetic lethality in tumor cells producing 2HG: qHTS for the HT-1080-IDH1KD cell line; HT-1080 IDH1 knockdown viability, ATP luminescence, 48 h; Potency, µM (top dose mostly 46.1 µM), without a hit: at the highest dose activity, negative = toxicity, actives largely listed as cytotoxic; hit rate 2% among 360,000; AID 686971, 2013;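 also: potency is read from the fitted curve at half-maximal effect; 0% = DMSO wells and -100% = cell-free medium wells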
#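 Cytotoxicity counter-line: IDH1KD HT-1080, 48 h, CellTiter-Glo. Curves classed by r2, magnitude and activity.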
# DT40 TDP1 no CPT – qHTS for Inhibitors of human tyrosyl-DNA phosphodiesterase 1 (TDP1): qHTS in cells in absence of CPT; Potency, µM (doses to about 46.2 µM), inactives show top-dose activity change, negative = growth inhibition, most hits filed as inhibitors; hit rate 15% among 420,000; AID 686978, 2013; DT40 Tdp1-/- hTDP1 cells, no CPT, ATP luminescence, 48 h; also: potency is read from the fitted curve at half-maximal effect; nearly all actives have a fitted effect of over 55% in size
#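 DT40 Tdp1-/-;hTDP1 cells, no CPT (DMSO vehicle only), 400 cells/well; compounds pin-transferred; ≥48 hr, 37 °C; CellTiter-Glo 30 min RT dark, luminescence read.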
# Starred values were filed as active, the others as inactive; i = inactive; ? = inconclusive; nt = no result shown; ! = repeats disagree; [ ] = dose if it differs, or a comment. In the library only some 19% were active in any assay of this set; here they are far more common. Unless noted, calls follow the shape of the dose curve; as a rule, active = well fitted curve in the direction sought with a large enough effect; inconclusive = small, poorly fitted or top-dose-only effect, or another doubt; inactive = no such curve, though single readings can be large; an effect the other way counts as inactive or inconclusive. Unless noted, % is scaled to controls: 0 for no effect and ±100 for the full control effect.
SMILES,IL-1B inflam inh,HT1080NT lethal,TDP1 cell CPT,ELG1 DNA repair,HT1080 IDH1KD tx,DT40 TDP1 no CPT
COc1cc2c(cc1OC)C(C)N(C(=O)Nc1cc(C)cc(C)c1)CC2 (centres undefined),35.4,6.51µM*,3.26µM*,?,7.31µM*,2.59µM*
O=C(COC(=O)CCC1CCCC1)Nc1ccc(F)cc1,-10.0,2.0%,-20.8%,8.7%,11.4%,-6.7%
CN1CCc2nc3ccc(Cl)cc3c(-c3ccccc3Cl)c2C1,-56.4*,-23.3%,?,2.6%,-19.7%,?
CCCCOCCCNC(=O)C[C@@H]1C[C@@]2(C(=O)OC)CCCCC=C2N(Cc2cccc3ccccc23)C1=O,-51.3*,?,?,nt,?,20.6µM*
COc1ccccc1-c1nn2c(-c3ccc(C(C)(C)C)cc3)nnc2s1,nt,nt,nt,-2.1%,nt,nt
Cc1ccc(C)c(N=Nc2nc3ccccc3n2C)c1,-79.7*,3.98µM*,5.8µM*,?,7.94µM*,3.55µM*
CC(C)N1CCc2c(sc(NC(=O)Cc3ccccc3)c2C(N)=O)C1,?,6.7%,-6.9%,-5.9%,9.1%,-21.9%
CCCC(=O)N1CCN(c2ccc(NC(=O)c3ccc(OCC)c([N+](=O)[O-])c3)cc2)CC1,4.9,-15.9%,-6.5%,-2.1%,-15.9%,-27.0%
Cc1cccc(C)c1NC(=O)CSc1nnc(CCCCCNC(=O)OC(C)(C)C)o1,3.6,-0.6%,14.6µM*,?,-1.7%,13µM*
Nc1ncnc2c1nc(Br)n2C1CC(O)C(CO)O1 (centres undefined),nt,nt,-3.1%,nt,nt,-7.3%
CCc1ccc(C(C)(O)C(CN2CCOCC2)c2ccccc2)cc1 (centres undefined),-3.2,-4.5%,20.6µM*,-5.1%,-14.0%,20.6µM*
FC(F)Sc1ccc(N=C2NN=C(c3ccc4c(c3)OCCO4)CS2)cc1,-1.7,?,18.4µM*,?,?,20.6µM*
CC(SCc1ccccc1)C(=O)Nc1ccccc1F (centres undefined),-1.8,2.2%,4.0%,4.7%,4.4%,-3.2%
COc1ccc(CN2CCN(Cc3ccc4cc(F)ccc4n3)CC2CCO)c(C)c1C (centres undefined),?,?,16.4µM*,?,18.4µM*,?
COc1cc(/C=C2\SC(=Nc3ccccc3)NC2=O)cc(Cl)c1O,31.3,-28.3%,?,1.8%,?,?
CC(C)Oc1ccc(S(=O)(=O)N2CCOCC2)cc1NC(=O)c1ccc(Cl)c(S(=O)(=O)N2CCOCC2)c1,?,-0.2%,-13.5%,nt,5.5%,-21.7%
CCC(C)[C@H](NC(=O)N1CCN(c2cccc(C(F)(F)F)c2)CC1)C(=O)OC (some centres undefined),-1.3,-7.0%,14.6µM*,0.0%,-1.0%,20.6µM*
CCCCNC(=O)C(NC(=O)c1ccccc1)C(=O)c1ccccc1 (centres undefined),18.8,8.9%,-1.7%,nt,6.7%,-11.1%
COc1cccc2sc3cc(C#Cc4ccccn4)ccc3c(=O)c12,?,-13.2%,18.4µM*,?,-24.3%,16.4µM*
CCOc1ccccc1NC(=O)Cn1nnc(C(=O)NCc2ccc3c(c2)OCO3)c1N,30.2,?,4.11µM*,?,11.6µM*,2.59µM*
CCOC(=O)/C=C/C(=O)OCC(=O)Nc1c(Cl)cccc1Cl,-53.9*,11.8%,?,12.5%,5.6%,-28.9%
NS(=O)(=O)c1ccc(CCNC(=O)c2ccc3nccnc3c2)cc1,44.4,7.3%,-7.6%,-4.4%,11.2%,-23.1%
Cc1ccc(N2C(=O)c3ccccc3C2=O)cc1,19.6,10.3%,4.3%,?,0.7%,6.8%
CC(C)CCN1C(=O)c2ccc(C(=O)Nc3ccccn3)cc2C1=O,i,-11.5%,-12.2%,-8.2%,-13.0%,2.3%
CC(C)NC(=O)c1cc2c(Cl)nc3ccccc3c2s1,nt,nt,-27.0%,nt,nt,?
SMILES,IL-1B inflam inh,HT1080NT lethal,TDP1 cell CPT,ELG1 DNA repair,HT1080 IDH1KD tx,DT40 TDP1 no CPT
CCOC(=O)c1c(NC(=O)C2c3ccccc3Oc3ccccc32)sc(C)c1C,nt,nt,?,nt,nt,20.6µM*
Cc1cccc(/C=C2\Oc3cc(OS(C)(=O)=O)ccc3C2=O)c1,-55.8*,?,?,2.7%,-22.6%,?
COCc1c(C(=O)N2CCN(Cc3nc4ccccc4s3)CC2)oc2ccccc12,25.7,-6.1%,?,1.8%,-13.7%,?
CCOc1cc(CNCCCN2CCOCC2)cc(Br)c1OCc1ccccc1Cl,-101.3*,7.31µM*,3.66µM*,14.2%,8.2µM*,4.61µM*
COC(=O)C1N[C@@H]([C@@H](NC(=O)COc2ccccc2)C(=O)Nc2ccc(OC)cc2)SC1(C)C (some centres undefined),4.5,12.3%,?,nt,2.3%,?
Cc1ccc(N(C)C(=O)Cn2cc(S(=O)(=O)N3CCCC3)c(S(=O)(=O)N3CCCC3)c2)cc1,nt,nt,0.5%,nt,nt,-15.6%
COCC(=O)N1C[C@H]2CON(C)[C@H]2C[C@H]1c1cccc(-c2ccccc2OC)c1,-1.5,4.1%,3.3%,nt,2.1%,8.2%
CC(C)(C)C(=O)Cn1c(=O)n(-c2ccccc2)c(=O)c2c3c(sc21)CCC3,nt,nt,14.6µM*,nt,nt,18.4µM*
Cc1nc2ncccn2c1-c1csc(Nc2ccc(O)cc2)n1,-27.9,-5.7%,?,?,?,5.17µM*
Cc1ccccc1-c1nc(NC(=O)CSc2ncnc3sc4c(c23)CCCC4)ns1,nt,nt,0.0%,nt,nt,-4.2%
CN(C)CCCn1cc(C2=C(c3c[nH]c4ccccc34)C(=O)NC2=O)c2ccccc21,nt,nt,-121.7%,nt,nt,23.7µM*
COc1ccc(C2=NOC(C)(c3nnc(Cc4ccccc4)o3)C2)cc1 (centres undefined),0.0,-17.1%,-4.2%,nt,7.5%,-4.3%
Cc1cc(S(=O)(=O)NCC(c2ccc3c(c2)OCO3)N2CCOCC2)ccc1F (centres undefined),-12.8,-1.8%,?,?,-0.1%,?
O=C(Nc1ccccc1F)C(=Cc1sc(N2CCOCC2)nc1-c1ccccc1)C(=O)Nc1ccccc1F,-23.9,-20.5%,1.64µM*,8.2µM*,-1.3%,5.17µM*
Cc1nc(N)c(CC(Br)CBr)c(Cl)n1 (centres undefined),0.0,-1.1%,8.2µM*,?,-0.5%,7.31µM*
O=C(c1cccc(S(=O)(=O)N2CCN(c3ccc(F)cc3)CC2)c1)N1CCN(c2ccccc2O)CC1,?,-7.1%,?,nt,-24.6%,?
